Assay results reported in PubChem BioAssay AID651791 (National Center for Advancing Translational Sciences (NCATS), 2012).
Records with an inconclusive call do not appear. The source made the active and inactive calls. Calls follow the shape of the dose curve; as a rule, active = well fitted inhibition curve with a large enough effect; inconclusive = small, poorly fitted or top-dose-only effect; inactive = no such curve, though single readings can be large or run the other way.
Potency is read from the fitted curve at half-maximal effect.

Test: InCell qHTS Assay for Inhibitors of the mTORC1 Signaling Pathway in MEF (Tsc2-/-, p53-/-) Cells: Hit Validation; also: nearly all actives have a fitted effect of over 75% in size
Conditions: phospho-rpS6 immunofluorescence, 24 h; activity change, negative = inhibition: at 38.3 µM (top of the series)
Excerpt: The mammalian target of rapamycin (mTOR) is an intracellular serine/threonine kinase Aberrant regulation of mTOR signaling plays a causative role in a number of human diseases, including cancer, benign tumors such as lymphangioleiomyomatosis (LAM) and Tuberous Sclerosis Complex (TSC), and metabolic diseases such as diabetes and obesity. This project aims to identify inhibitors of ribosomal protein S6 (rpS6) phosphorylation. The phosphorylation of rpS6 is a key event downstream of mTOR activation. The assay uses a phospho-specific antibody of phospho-rpS6 to detect inhibitors of mTOR activation. Mutations in the Tsc1 and Tsc2 genes are the underlying genetic lesions responsible for TSC, causing constitutive activation of the mTORC1 pathway and leading to profound effects on cell metabolism. Aberrant metabolism in cancer has recently received significant attention as a target to develop therapeutic agents in the treatment of cancer.1 As Tsc2-/- cells have lost the ability to respond to energy and growth factor deprivation, these cells are unable to properly down regulate cellular biosynthetic processes in response to metabolic stress, and are thus extremely sensitive to glucose deprivation-induced death.2 A central goal of this project is to explore the unique cell survival and metabolic properties of cells with Tsc1 or Tsc2 by screening for compounds that selectively target the Tsc2-/- MEFs by screening both Tsc2-/- and WT MEF cell lines. We hope to better understand these aspects of TSC physiology in order to exploit them for therapeutic benefit. NIH Molecular Libraries Probe Production Centers Network [MLPCN] NIH Chemical Genomics Center [NCGC] MLPCN Grant: NS059428 Assay Submitter (PI): Blenis, John; Harvard University
For quantitative high throughput analysis of mTORC1 signaling, we developed a cell-based assay for immuno-fluorescence based detection of rpS6 phosphorylation on the Acumen Explorer that will be used a platform for the primary small molecule screen. Mouse embryonic fibroblasts (MEFs) are cultured in 1536-well plates using DMEM + 10% FBS. Twenty-four hrs after plating, test compounds (solubilized in DMSO) are delivered and incubated with the cells for 24 hrs at 37 degree Celsius. Following the incubation, media with compound is aspirated and the cells are fixed in 4% paraformaldehyde (PFA) containing PBS + 0.2% TX-100. Next, PFA is aspirated, cells are washed two times with PBS plus 0.2% TX-100 and the cells are blocked for 1 hr at room temperature (blocking buffer: LiCOR Blocking Buffer plus 0.2% TX-100). This is followed by aspiration and staining with Alexa-488 conjugated-phospho-rpS6 Ser235/236 antibody for 2 hours at room temperature (Cell Signaling Technology # 4803, 1:50 dilution in blocking buffer). Cells are washed two times with PBS plus 0.2% TX-100, and stained with 10 uM propidium iodide (PI) for 20-25 minutes for cell number measurement (1:500 dilution of Hoescht staining is also added for IN Cell imaging). The plates are scanned on the Acumen Explorer laser scanning instrument (TTP Labtech) using the 488nm laser for simultaneous excitation of the Alexa-488 and PI. The fluorescence emission from the Alexa-488 conjugated rpS6 phospho-235/236 antibody staining is selected using a […] band pass filter. Fluorescence emission from the PI stain is selected using a 575-640 nm band pass filter. The normalized phospho-S6 staining is calculated as the ratio of the integrated Alexa 488 intensity divided by the integrated PI intensity for the single concentration rapamycin control (7.5 nM) and DMSO columns. […] Inhibition of the pathway is defined based on the normalized phospho-S6 intensity in rapamycin treated cells. […]
In the case of `COc1ccc2nc(NC(=O)c3nc(S(=O)(=O)Cc4cccc(C)c4)ncc3Cl)sc2c1`, the Potency was 18.5 µM (active). With `Cc1ccc(-n2c(/C=C/c3ccc(Br)s3)nc3ccccc3c2=O)cc1C` the activity change, negative = inhibition was -100%. Work on `CCN(CC)C(=O)c1ccc(NC(=O)CCn2nc(-c3ccc(C)cc3)c3ccccc3c2=O)cc1` yielded an activity change, negative = inhibition of -100%. In the case of `CCN(CC)CCSc1nc2ccccc2c(=O)n1-c1ccc(Cl)cc1`, the activity change, negative = inhibition was -100%. `O=C(Nc1ccon1)c1cccn(Cc2cccc(Cl)c2)c1=O` showed an activity change, negative = inhibition of -100%. Work on `Cc1ccccc1-n1c(/C=C/c2ccccc2F)nc2ccccc2c1=O` yielded an activity change, negative = inhibition of -100%. In the case of `Cc1ccccc1-c1nc(CN2C(=O)CN=C(c3ccccc3)c3ccccc32)c(C)o1`, the activity change, negative = inhibition was -100%. For `CCOc1ccc(NC(=O)CSc2oc(-c3ccccc3)nc2S(=O)(=O)c2ccc(Cl)cc2)cc1`, the Potency was 3.69 µM (active). Work on `CCOc1ccc(CN(CCc2ccc3c(c2)OCO3)Cc2ccc(C)cc2)cc1` yielded an activity change, negative = inhibition of -100%. `Cc1ccccc1-n1c(/C=C/c2c(C)[nH]c3ccccc23)nc2ccccc2c1=O` showed an activity change, negative = inhibition of -100%.
